Source: PubChem BioAssay
Shown are actives, neighbours in structure and some others; about 3.4% of the full set was active somewhere.
FBW7 activator: activators of human E3 ligase FBW7; Q969H0; AlphaScreen FBW7–phospho-cyclin E peptide binding, activator screen; normalized activity (activation), % at 26.1 µM; 0.13% of 650,000 active; in the data active = normalized activity above about 1.9%;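 also: purified mutant Fbw7 with reduced substrate affinity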
TEAD-YAP inh: TEAD-YAP interaction inhibition; HEK-TIYL cells, TEAD-Gal4/YAP UAS-luciferase luminescence; inhibition, % at 9.12 µM; 1.4% of 640,000 active; in the data active = inhibition above about 32%
GPR151 activ: activates the human receptor GPR151; Q8TDV0; 1% of 650,000 active; PathHunter beta-arrestin GPR151 cells, luminescence; activation, % at 11.2 µM; in the data active = activation above about 4.9%
MITF inh: blocks human microphthalmia-associated transcription factor | O75030 | AlphaScreen MITF homodimerization, bead proximity signal | inhibition, % at 2.6 µM | 0.91% of 650,000 active; in the data active = inhibition above about 50%
Target sequence (O75030 whole entry, looked up): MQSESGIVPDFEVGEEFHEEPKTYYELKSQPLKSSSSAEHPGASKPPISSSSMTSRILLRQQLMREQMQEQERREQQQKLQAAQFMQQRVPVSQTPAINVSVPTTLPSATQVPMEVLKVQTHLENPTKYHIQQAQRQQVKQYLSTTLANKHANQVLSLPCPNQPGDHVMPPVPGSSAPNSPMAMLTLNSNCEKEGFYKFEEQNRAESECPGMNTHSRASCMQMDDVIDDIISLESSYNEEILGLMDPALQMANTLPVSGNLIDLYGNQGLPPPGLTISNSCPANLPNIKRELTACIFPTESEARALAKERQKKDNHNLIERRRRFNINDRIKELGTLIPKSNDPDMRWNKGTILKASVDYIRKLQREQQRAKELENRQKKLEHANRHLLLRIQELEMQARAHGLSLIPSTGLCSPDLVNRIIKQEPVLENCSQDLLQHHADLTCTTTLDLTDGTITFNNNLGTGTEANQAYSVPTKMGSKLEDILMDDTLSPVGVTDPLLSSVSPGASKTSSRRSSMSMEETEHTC
GPR151 confirm: human GPR151 activation, confirmation screen; shares compounds with GPR151 activ; GPR151 PathHunter beta-arrestin cells, luminescence, 90 min; % of EA-reagent control over plate median; activation, % at 11.2 µM; 6,700 tested, under 10 active; AID 1508609;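 active = mean percent activation across replicates above the confirmation screen cutoff of 4.91%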
GPR119 ag: activates human GPR119 in a GPR151 counter-screen; shares compounds with GPR151 activ; AID 1508611; activation, % at 11.2 µM; GPR119 PathHunter beta-arrestin cells, luminescence, 90 min; 0 = compound-well median, 100 = enzyme-acceptor control; 0.3% of 6,700 active;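 active = mean percent activation in the counterscreen above 29.09%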;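 also: counterscreen on off-target GPR119 to flag nonselective hits from the GPR151 activator screen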
Hits are given with their value; n = inactive; x = no result shown.

SMILES	FBW7 activator	TEAD-YAP inh	GPR151 activ	MITF inh	GPR151 confirm	GPR119 ag
O=C(Nc1ccc2c(c1)OCO2)c1cc(-c2ccccc2F)no1	n	n	5.2	n	n	n
COc1ccc2c(CN3C(=O)C(=O)N(C4CCCC4)C3=O)cc(=O)oc2c1	n	n	10	n	n	n
Cc1ccc(-c2nnc(SCC(=O)N3CCCCC3C)o2)cc1C (configuration not stated)	n	n	n	n	x	x
COc1cc(C(F)(F)F)c(C(=O)NC2(O)C(=O)c3ccccc3C2=O)cn1	n	n	n	n	x	x
N#Cc1ccc(NC(=O)COC(=O)CCC(=O)c2ccc3c(c2)OCCO3)cc1	n	n	11	n	6.8	n
O=C(/C=C/c1c(F)cccc1Cl)NCc1ccncc1	n	n	7.2	n	n	n
CCCOc1ccc(OCCCNC(C)CC)cc1 (configuration not stated)	n	n	n	n	x	x
CC(=O)c1ccc(Nc2c(-c3ccccc3)c(=O)c2=O)cc1	n	n	5.4	n	n	n
Cc1cc(C)c(C(=O)N2CCC(=O)N(Cc3cn4cccc(C)c4n3)CC2)[nH]1	n	n	n	n	x	x
NC(=O)CSc1nnc(-c2cccnc2)n1-c1ccc(Cl)cc1	n	n	n	n	x	x
COC(=O)c1ccc(C2NC(=O)NC(O)(C(F)(F)F)C2C(=O)c2ccc(F)cc2)cc1 (configuration not stated)	n	n	6.2	n	n	n
CCOc1cc(CNn2nnnc2N)cc(Cl)c1OCC(=O)NC(C)(C)C	n	n	5.2	n	n	n
Cc1nnc(/N=C/c2cc(Br)cc(Br)c2O)s1	n	n	n	n	x	x
CCCn1c(=O)/c(=C2/C=Cc3ccccc3N2C)s/c1=C1\SC(=S)NC1=O	n	n	n	n	x	x
Cc1cccc(OCC(=O)Nc2ccc(F)cc2)c1	n	n	n	n	x	x
O=C(Nc1cccc(Br)c1)C1CCN(C(=O)c2cccc(Cl)c2)CC1	n	n	n	n	x	x
COc1cc(C2C(C(=O)OC3CCCCC3)=C(C)NC3=C2C(=O)CC(C)(C)C3)cc(OC)c1OC (configuration not stated)	n	n	12	n	n	n
O=C1C2=C(Nc3[nH]n(-c4ccccc4)c(=O)c3C2c2ccc([N+](=O)[O-])cc2)c2ccccc21 (configuration not stated)	n	n	n	n	x	x
COc1ccc(Cc2n[nH]c(=O)c3ccccc23)cc1OC	n	n	5.3	n	n	n
CCCn1c(C)cc(=O)c2cc([N+](=O)[O-])ccc21	n	n	11	n	n	n
CCOC(=O)C1=C(C)NC2=C(C(=O)C(C(=O)OCC)C(c3ccccc3OC)C2)C1c1ccc(C(C)(C)C)s1 (configuration not stated)	n	n	n	n	x	x
COc1ccc(/C=C2\C(=O)N(c3cccc(C(=O)O)c3)N=C2C)cc1OC	n	n	n	n	x	x
COc1cccc(OC)c1C(=O)N1CCN(Cc2ccc3ccccc3c2)CC1	n	n	n	n	x	x
O=C(Cc1ccc(F)cc1)N1CCC(O)(c2ccccn2)CC1	n	n	11	n	n	n
COc1ccc(S(=O)(=O)N(CC(=O)NCc2cccnc2)C2CCCCC2)cc1OC	n	n	5.2	n	n	n
SMILES	FBW7 activator	TEAD-YAP inh	GPR151 activ	MITF inh	GPR151 confirm	GPR119 ag
O=C(Cc1ccccc1[N+](=O)[O-])NNC(=O)Nc1ccc2c(c1)OCO2	n	n	5.1	n	n	n
Fc1cccc(CSc2nc(Nc3ccc4c(c3)OCO4)c3ccccc3n2)c1	n	n	5.0	n	n	n
Cc1c(C(=O)N2CC(C)CC(C)C2)sc2ncnc(N3CCN(c4ccccc4F)CC3)c12 (configuration not stated)	n	n	n	n	x	x
OC1CCN(Cc2c(F)cccc2F)CC1	n	n	5.9	n	n	n
O=[N+]([O-])/C=C/N1CCOCC1	n	n	5.5	n	n	n
CC[C@H](C)[C@@H]1NC(=O)[C@H]2CN(C(=O)c3ccc(-c4ccccc4)cc3)CCN2C1=O	n	n	n	n	x	x
O=C(c1cnc(N2CCN(c3ncccn3)CC2)c2ccccc12)N1CCCC1	n	n	n	n	x	x
O=C(Cn1nnc(-c2ccc(S(=O)(=O)N3CCCC3)cc2)n1)NCC1CCCO1 (configuration not stated)	n	n	n	n	x	x
